CHT inh = inhibits the human high affinity choline transporter; CHT-expressing cells, membrane potential dye, choline response; active compounds read low; B-score at 10 µM; 310,000 tested, 0.86% active;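 active means B-score over 3 SD under the library average, and starting fluorescence ratio not unusually high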;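 further: choline stimulus applied at its EC90 after an EC20 pre-addition; B-score computed on integrated fluorescence ratio after choline addition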
HIF activator = HIF pathway transcriptional activation | U2OS HRE-luciferase reporter, luminescence; normalized: DMSO 0%, desferrioxamine 100% | activation, % at 7.5 µM (by protocol) | 300,000 tested, 0.32% active;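 active means mean activation of at least 10% of the iron chelator positive control signal, with at least half of replicates also reaching 10%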
AI-2 QS mod = modulates the Vibrio harveyi AI-2 quorum sensing system; Vibrio harveyi JMH597 AI-2 luminescence/OD600 ratio, 9 h; active compounds read low; strain lacks LuxN and CqsS sensors; 0 = neutral-control median; 300,000 tested, 0.4% active; activity change, % at 7.5 µM; AID 2094; in the data active means activity change below about -75%, passing the limit was not always enough;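 further: luminescence divided by OD600 gain over 9 h not by final OD600 alone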
VLA-4 inh = inhibition in a human VLA-4 binding assay; P13612; VLA-4 expressing cells, ligand binding flow cytometry; inhibition, % (about 7 µM as worked out from the volumes in the protocol); 330,000 tested, 0.2% active; AID 2557; in the data active means inhibition above about 50%
CHT allo act = human CHT allosteric activation | Q9GZV3 | CHT-expressing cells, membrane potential dye, choline EC20; active compounds read high; LV-AA mutant CHT in HEK293 cells | B-score at 10 µM | 310,000 tested, 0.49% active;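 active means initial fluorescence not abnormally high and integrated response B-score, plate-corrected, over 3 SD above library mean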
Platelet DG rel = modulates dense granule release in human platelets. inhibition, %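 (compounds screened at 7.5 µM in platelet-rich plasma)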. 300,000 tested, 0.22% active. human platelet-rich plasma, SFLLRN dense granule ATP release, luminescence. AID 1663;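 active means mean replicate score, as percent of positive control, at or above 50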
CHT act confirm = human CHT activation, confirmatory screen; shares compounds with CHT allo act; CHT-expressing cells, membrane potential dye fluorescence (FDSS); % of choline EC20–EC90 response window; HEK293 expressing CHT LV-AA mutant; choline added at its EC20; activation, % at 10 µM; 2,500 tested, 91% active;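 active means primary screen active, with duplicate mean activation above negative control mean plus 3 SD, cut at about 11% in these data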
HEK293 MP dye = activity in parental HEK293 cells lacking CHT; shares compounds with CHT allo act; membrane potential dye fluorescence (FDSS); measured after EC20 choline addition; ratio readout change at 10 µM, hits read low; 2,500 tested, 62% active; AID 623908;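 active means duplicate-averaged ratio beyond 3 SD from buffer wells, up or down, though filed actives are nearly all decreases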
Hits are given with their value; i = inactive; ? = inconclusive; nt = no result given. Compounds with a hit are over-represented: about 2.2% of the library has one in this group of screens.

SMILES | CHT inh | HIF activator | AI-2 QS mod | VLA-4 inh | CHT allo act | Platelet DG rel | CHT act confirm | HEK293 MP dye
COc1ccc(N2CCN(c3cc(C)nc4ccc(OC)cc34)CC2)cc1 | i | i | i | i | i | i | nt | nt
Cc1cc(C)c2c(n1)nn1c(NCCN3CCOCC3)cc(C)nc21 | i | i | i | i | 6.88 | i | 50.0 | -72.8
NC1=Nc2cccc3cccc1c23 | i | i | i | i | i | i | 45 | -65
CCOc1ccc(C(C)=O)cc1CSC(=N)N | i | i | i | i | i | i | 13 | -45
COC(=O)Nc1cc(C)nc2ccccc12 | i | i | i | i | 6.83 | i | 35.5 | -44.9
Cn1cc(S(=O)(=O)N2CCCC2)cc1C(=O)N1CCN(c2ccccc2)CC1 | i | i | i | i | i | i | nt | nt
CN(C)c1ccc(NC(=O)CN2C(=O)c3ccccc3C2=O)cc1 | i | i | ? | i | i | i | nt | nt
Cc1cc(-c2ccccc2)nc2[n+]1CCN2C | i | i | i | i | 7.5 | i | 60.5 | -58.7
COC(=O)C1SCC2C(=O)N(Cc3ccc(Cl)c(Cl)c3)CC(=O)N21 (stereo not drawn) | i | i | i | i | i | i | nt | nt
CCOc1ccccc1C(=O)Oc1cc(C)[nH]c(=O)c1[N+](=O)[O-] | i | i | i | i | i | i | nt | nt
Cc1cc(C)c(C)c(S(=O)(=O)NCc2ccc(C(=O)N3CCOCC3)cc2)c1C | i | i | i | i | i | i | nt | nt
COc1c(N2C[C@@H]3CCCN[C@@H]3C2)c(F)cc2c(=O)c(C(=O)O)cn(C3CC3)c12 | i | i | i | i | 7.8 | i | 35 | -42
Cc1cccc(OCCOC(=O)c2ccc(F)c(S(=O)(=O)N3CCOCC3)c2)c1 | nt | nt | nt | i | nt | nt | nt | nt
CCn1cc(C2=NCCO2)c2ccccc21 | i | i | i | i | 9.4 | i | 43 | -44
CCCC(=O)N1c2ccccc2C(=C2SC(C(=O)OC)=C(C(=O)OC)S2)C(=S)C1(C)C | i | i | i | i | i | i | 19.6 | i
Cc1cccc(NC(=S)NCc2ccc3c(c2)OCO3)c1 | i | i | i | i | i | i | nt | nt
Clc1ccc(-c2cn(-c3ccccc3)c3[n+]2CCS3)cc1 | i | i | i | i | i | i | 41 | -40
O=C(N/N=C/c1ccco1)c1ccc(N2CCCC2=O)cc1 | i | i | i | i | 7.7 | i | 59 | -70
O=C(N/N=C/c1ccncc1)c1cccc([N+](=O)[O-])c1 | i | i | i | i | i | i | 49 | -51
Cc1ccc(Cl)cc1N1CCN(C(=O)C2CCC(=O)N(C3CCCCCC3)C2)CC1 (stereo not drawn) | i | i | i | i | 9.2 | i | 24 | i
COc1ccc(C)cc1NC(=O)COC(=O)C1COc2ccccc2O1 (stereo not drawn) | nt | nt | nt | i | nt | nt | nt | nt
COc1ccc(/C=C/C(=O)N2CCN(c3ccccn3)CC2)cc1OC | i | i | i | i | i | i | nt | nt
Clc1ccc(-c2c[n+]3c(n2-c2ccccc2)SCC3)cc1 | i | i | i | i | i | i | 43 | -28
O=Cc1ccccc1OCCOc1ccc([N+](=O)[O-])cc1 | i | i | i | i | i | i | nt | nt
CCOc1ccccc1C(=O)NCC(=O)NCC(C)(C)N1CCOCC1 | nt | nt | nt | i | nt | nt | nt | nt
O=C(NCc1ccc2c(c1)OCO2)c1cc([N+](=O)[O-])ccc1N1CCCCC1 | i | i | i | i | 9.2 | i | 51 | i
CCCN(CCC)c1nc(C#N)nc(N(CCC)CCC)n1 | i | i | i | i | i | i | nt | nt

Source: PubChem
